Measurements reported in PubChem BioAssay AID504332 (National Center for Advancing Translational Sciences (NCATS), 2011).
Out of some 350,000 compounds screened, about 31,000 (8.9%) were called active. Not shown: some 15% with an inconclusive outcome. The list comes from a sample in which actives are over-represented; it also holds similar structures and randomly drawn compounds. A number with no mark means an inactive call. Calls come from the whole dose curve; as a rule, active = well fitted inhibition curve with a large enough effect; inconclusive = small, poorly fitted or top-dose-only effect; inactive = no such curve, though single readings can be large or run the other way.

These molecules were tested against Histone-lysine N-methyltransferase EHMT2 (Homo sapiens) (UniProt Q96KQ7) (assay: qHTS Assay for Inhibitors of Histone Lysine Methyltransferase G9a). Conditions: G9a H3K9 monomethylation, AlphaScreen, 2 h; series mostly up to 59 µM; activity, negative = inhibition: at the top concentration.
Chain of Histone-lysine N-methyltransferase EHMT2 (Homo sapiens) (Q96KQ7 913-1193 limits assumed): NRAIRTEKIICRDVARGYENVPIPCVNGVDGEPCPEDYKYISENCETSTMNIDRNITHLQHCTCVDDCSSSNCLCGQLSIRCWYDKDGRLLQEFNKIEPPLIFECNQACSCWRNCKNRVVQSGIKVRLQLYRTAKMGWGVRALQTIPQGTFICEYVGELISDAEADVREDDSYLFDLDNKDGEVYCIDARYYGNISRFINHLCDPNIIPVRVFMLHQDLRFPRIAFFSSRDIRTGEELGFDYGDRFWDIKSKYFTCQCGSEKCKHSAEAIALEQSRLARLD
How it was run: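 AlphaScreen read-out: biotin-H3K9 peptide (500 nM) methylation by 20 nM enzyme with 20 uM SAM, 2 h at room temperature after 15 min compound preincubation; anti-monomethyl H3K9 antibody plus donor/acceptor beads, 10 min dark.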
% is set by controls: 0 for no effect and ±100 for the full control effect; potency is the fitted concentration of half-maximal effect.
Note: nearly all actives have a fitted effect of over 75% in size.

Structure (SMILES) | activity, negative = inhibition | Potency
CCOc1ccc(NC(=O)c2cc3c(=O)n(Cc4cccs4)ccc3nc2C)cc1 | -4.13% | 
Cc1cccc(-n2c(N)c(C(=O)N3CCN(C)CC3)sc2=S)c1 |  | 8.91 µM (active)
COc1ccccc1NC(=O)COC(=O)c1ccccc1SCC(=O)N1CCCC1 | -3.4% | 
O=C1CCN(C(=O)Nc2ccccc2)N1 |  | 7.94 µM (active)
O=C(Nc1ccc2c(c1)OCCO2)c1ccc(Cl)c(S(=O)(=O)N2CCCCC2)c1 | -22.9% [at 12.7 µM] | 
COc1cccc(-c2nnc3n(CCc4ccccc4)c(=O)c4ccccc4n23)c1O | -23.1% | 
O=C(NCCc1ccccc1)c1cnc2sc(N3CCCC3)nn2c1=O | 13.7% | 
COc1ccc(C(=O)c2oc3ccccc3c2NC(=O)COc2cccc(C)c2)cc1 | -4.56% | 
COc1cc(C(=O)Nn2c(O)c(C3=c4ccccc4=NC3=O)sc2=S)ccc1O |  | 44.7 µM (active)
CCOc1cc(C)c(S(=O)(=O)NCc2ccccn2)cc1C | 15.8% [at 102 µM] | 
Cc1cccc(NC(=O)c2ccc3nc(C(C)C)oc3c2)c1C | 6.18% | 
CN(Cc1ccccc1F)C(=O)C(Cc1ccccc1)NC(=O)c1ccccc1 (stereo unspecified) | 8.33% [at 102 µM] | 
O=C(Nc1ccccc1)Nc1nc2ccccc2s1 | -5.29% [at 102 µM] | 
COc1ccc(NC(=O)c2ccc3oc(=O)c(S(=O)(=O)c4ccc(F)cc4)cc3c2)c(OC)c1 | -2.82% | 
CC(C)NC(=S)N1CCN(S(C)(=O)=O)CC1 | 11.9% | 
CC(C)(C)c1ccc(C(=O)NCC(c2ccco2)S(=O)(=O)c2ccc(F)cc2)cc1 (stereo unspecified) | -26.1% | 
COC(=O)c1ccc(-c2c(-c3ccccc3)ncc3cc(OC)c(OC)cc23)cc1 | -32.8% [at 0.501 µM] | 
C=CCOC(=O)C1=C(C)NC(SCC(=O)OCC)=C(C#N)C1c1ccc(C)cc1 (stereo unspecified) | -0.268% [at 102 µM] | 
Cc1nc2nc(SCC(=O)NC3CCC(C)CC3)nn2c(C)c1Cc1ccccc1Cl (stereo unspecified) | -39.2% | 
CCOC(=O)C1CCN(c2csc3ccc(C)cc3c2=O)CC1 | 6.56% | 
Cc1ccc(N(CC(=O)NCc2ccc(Cl)cc2)S(=O)(=O)N(C)C)cc1 | 2.2% | 

Structure (SMILES) | activity, negative = inhibition | Potency
CN(CC(=O)Nc1ccc(Cl)c(C(F)(F)F)c1)C(=O)CCC(=O)c1ccccc1 | 7.96% | 
Cn1c(COc2ccccc2C(C)(C)C)nc2ccccc21 | -0.125% | 
Cc1cc(C)c(C)c(S(=O)(=O)N2CCN(C(=O)c3ccc4c(=O)n5c(nc4c3)CCC5)CC2)c1C | -30.4% [at 0.501 µM] | 
CCOC(=O)c1sc(NC(=O)CSc2nc(O)c(Cc3ccccc3)c(=O)[nH]2)nc1C |  | 50.1 µM (active)
CCCNC(=O)c1ccc(Cn2c(SCC(N)=O)nc3ccccc3c2=O)cc1 | 2.19% | 
Cc1cccc(C)c1-n1c(C)cc(/C=C2\C(=O)NN(c3ccccc3)C2=O)c1C |  | 15.8 µM (active)
Cc1cccc(-n2ncc(C(=O)N3CCC(C)CC3)c2C2CCN(C(=O)OC(C)(C)C)CC2)c1 | -23.8% | 
CCOC(=O)c1c(C)[nH]c(CCC(=O)Nc2ccc(OC)c(OC)c2)c1C | 12% | 
COc1ccc(-c2nnc(SCC(=O)Nc3ccc(C(C)C)cc3)nc2-c2ccc(OC)c(OC)c2)cc1OC | -3.65% | 
O=C1CC(c2cccc(F)c2)C2=C(CCCC2=O)N1 (stereo unspecified) | 24.3% | 
CC(Sc1nn(-c2ccc(Cl)cc2)c(=S)s1)C(=O)NCC1CCCO1 (stereo unspecified) | -32.1% [at 102 µM] | 
COCCNC(=O)c1ccc2c(c1)N(Cc1cccc(Cl)c1)C(=O)c1ccccc1S2(=O)=O | 2.78% | 
CC(C)c1ccc(C2CC(=O)N3CN(C4CCCCC4)CSC3=C2C#N)cc1 (stereo unspecified) |  | 2.24 µM (active)
COc1ccc(CNC(=O)C(c2ccc(O)cc2)N(Cc2ccco2)C(=O)c2snc(C(N)=O)c2N)cc1 (stereo unspecified) | -40% [at 102 µM] | 
O=C(O)C#Cc1cccc2ccccc12 | -4.59% [at 102 µM] | 
COc1ccc(/C=C(\NC(=O)c2ccccc2)C(=O)NCCN2CCOCC2)cc1OC | 11.3% [at 102 µM] | 
COc1ccc(NC(=O)CSc2nccn2Cc2ccc3c(c2)OCO3)cc1 | -12.2% | 
O=C(C1CCCO1)N1CCC(c2nc3ccccc3[nH]2)CC1 (stereo unspecified) | -28.9% [at 12.7 µM] | 
O=c1ccnc(Nc2ccc(Cl)cc2)[nH]1 | 1.74% [at 102 µM] | 
Cc1cc(C)c(SCCc2ccncc2)c(C)c1 | 58.4% [at 102 µM] | 
COc1ccc(OCC(=O)OCCN(C)C)cc1 | -13.2% | 

Structure (SMILES) | activity, negative = inhibition | Potency
COc1ccc(OC)c(-c2noc(N3CCN(c4cc(Cl)ccc4C)CC3)n2)c1 | -5.88% | 
COc1cc([N+](=O)[O-])ccc1NC(=O)CN1CCCC1 | -15.7% | 
COc1ccc(OCc2ccc(-c3nc4ccccc4c(=O)n3N)o2)cc1 | 14.4% [at 2.33 µM] | 
Cc1nnc(N2CCCC(C(=O)NCCN(C)C)C2)c2nn(-c3ccccc3)c(C)c12 (stereo unspecified) | -30.8% | 
Cc1cccc(OCCSc2nc3ccccc3n2CC(=O)N2CCCCC2)c1C |  | 12.6 µM (active)
O=C(/C=C/Nc1ccc(S(=O)(=O)Nc2cnc3ccccc3n2)cc1)c1cccnc1 |  | 70.8 µM (active)
CCc1ccccc1NC(=O)N1CCN(C(=O)c2nsc3ccccc23)CC1 | 12.5% | 
Cc1ccc(S(=O)(=O)N2CCCc3cc(NS(=O)(=O)c4cc(C)ccc4C)ccc32)cc1 | -41.9% | 
COc1ccc(NC(=O)CN2CCCN(Cc3ccccc3)S2(=O)=O)cc1 | 2.42% | 
CCCN1CCN(CCCNC(=O)c2cnn(-c3ccc(C)cc3)c2-n2cccc2)CC1 | -11.1% | 
CCOC(=O)N1CCN(C(=O)C(=O)Nc2sc3c(c2C#N)CC(C)(C)OC3)CC1 |  | 12.6 µM (active)
COc1ccc(S(=O)(=O)NCCSc2nnnn2-c2ccccc2)cc1 | 40.1% | 
COc1ccc(CCNC(=O)CCCn2c(=O)c3ccccc3n(Cc3ccc(F)cc3Cl)c2=O)cc1OC | 34.5% | 
CC1CCCCN1CC(=O)NCc1ccc2c(c1)OCO2 (stereo unspecified) | 8.12% [at 12.7 µM] | 
Cc1ccc(C)c2[nH]c(=O)c(CN(Cc3cccnc3)C(=S)NCc3ccco3)cc12 |  | 50.1 µM (active)
CCOC(=O)c1nc(-c2ccc3c(c2)OCO3)[nH]c1C | -9.21% | 
CCN(CC)S(=O)(=O)c1cc(C(=O)Nc2ccccn2)ccc1C | -27.2% [at 12.7 µM] | 
Cc1ccc(NC(=O)C(Cc2ccccc2)NS(=O)(=O)c2ccc3c(c2)oc(=O)n3C)cc1C (stereo unspecified) | 11.1% | 
CC1CCN(C(=S)c2cccc([N+](=O)[O-])c2)CC1 |  | 35.5 µM (active)
